Measured values: PubChem BioAssay (NCATS)
Inconclusive results are not listed. Active and inactive are the calls of the source. Unless noted, calls come from the whole dose curve; as a rule, active = well fitted curve in either direction with a large enough effect (not every such curve was filed as active); inconclusive = small, poorly fitted or top-dose-only effect, or another doubt; inactive = flat fitted curve, though single readings scatter.

What was measured:
[1] = AP1 Signaling Pathway (AID 357); conditions: ME-180 AP-1-bla reporter, EGF-induced, beta-lactamase ratio, 5 h; at 17.2 µM (top of the series) unless noted;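 note: ME-180 reporter cells stimulated with EGF at its EC50 level; % is set by controls: 0 for no effect and ±100 for the full control effect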
Method in brief: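 Read-out was the 460nm/530nm emission ratio (excitation 405nm) after CCF4 loading for 2.5 hours at room temperature. Cells carried an AP-1-driven beta-lactamase reporter, were stimulated with EC50 EGF plus compound for 5 hours, and AC50 values came from titrations.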

[2] = target: Cytochrome P450 1A2 (Homo sapiens) (UniProt P05177); assay: p450-cyp1a2 (AID 410; calls by dose curve; note: potency is the fitted concentration of half-maximal effect;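 for activity change, negative = inhibition: -100% = full effect of reference inhibitor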)
Method in brief: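 O-Demethylation of luciferin 6' methyl ether by human CYP1A2 is monitored as luciferase luminescence. Substrate sits at Km (100uM); enzyme is 20nM. Values are scaled to 57 uM furafylline as maximal inhibition.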

[3] = Stat Signaling Pathway (AID 446); conditions: ME-180 SIE beta-lactamase reporter, IL-6 stimulated, 5 h; at 17.2 µM (top of the series) unless noted;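 note: ME-180 cervical cancer cells given 40 pM IL-6 alongside compound; SIE-controlled beta-lactamase reporter measured as 460/530 nm FRET emission ratio; % is set by controls: 0 for no effect and ±100 for the full control effect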
Method in brief: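 Normalization used AC90 stimulation (300 pM IL-6) and AC90 inhibition (125 nM pan-JAK inhibitor at 40 pM IL-6). The underlying signal is SIE-driven beta-lactamase in ME-180 cells after 5 h IL-6 exposure with compound.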

[4] = target: Glucocorticoid receptor (Homo sapiens) (UniProt P04150); assay: GR-GFP Redistribution (AID 450;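 active = compounds whose dose series gives a full or clear partial fitted curve of increased nuclear translocation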; note: potency is the fitted concentration of half-maximal effect)
[5] = target: Glucocorticoid receptor (Homo sapiens) (UniProt P04150); assay: GR-EFC Redistribution (AID 451; calls by dose curve; note: potency is the fitted concentration of half-maximal effect); conditions: CHO-K1 GR-EFC translocation, beta-gal luminescence, 2 h
Method in brief: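 CHO-K1 cells expressing nuclear EA and GR-ED fragments of b-gal; compounds titrated up to 46 uM final, 2 h at 37 C. GR nuclear translocation read as complemented b-gal luminescence after 1 h RT detection.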

[6] = target: 3',5'-cyclic-AMP phosphodiesterase 4B (Homo sapiens) (UniProt Q07343); assay: qHTS Assay for Inhibitors of PDE-IV (AID 607; active = well fitted activation curve with a large enough effect in the main read-out, with a control signal flat, not every such curve was filed as active; note: % of control where 0% means no effect)
Method in brief: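 HEK293 ACTOne cells with CNG channel (1000/well), endogenous PDE4; membrane potential dye, compounds up to 22.9 uM final. Fluorescence Ex 535/Em 590; RO 20-1724 (100 uM final) as reference.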

[7] = target: Guanine nucleotide-binding protein G(i) subunit alpha-1 (Homo sapiens) (UniProt P63096); assay: qHTS Assay for Inhibitors of RGS12 GoLoco Motif Activity (Green Fluorophore) (AID 879; active = well fitted curve in the direction sought with a large enough effect; an effect the other way counts as inactive or inconclusive;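 note: 0% = labeled peptide with Gαi1 and full inhibition = labeled peptide alone without protein; negative values mean loss of peptide binding seen as reduced polarization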)
Method in brief: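 A drop in FITC polarization marked displacement of the FITC-tagged RGS12 GoLoco peptide (10 nM) from Gαi1 (50 nM). Compounds were incubated 10 min at room temperature in Tris pH 7.5 buffer containing 150 mM NaCl, 0.1 mM GDP and 0.05% NP40; unlabeled peptide titration served as control.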

[8] = target: Cytochrome P450 3A4 (Homo sapiens) (UniProt P08684); assay: qHTS Assay for Activators of Cytochrome P450 3A4 (AID 885; active = well fitted curve in the direction sought with a large enough effect; an effect the other way counts as inactive or inconclusive; note: nearly all actives have a fitted effect of over 65% in size; note: potency is the fitted concentration of half-maximal effect)
Method in brief: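 Human CYP3A4 dealkylates Luciferin-PPXE to luciferin, which luciferase detection converts to light. Substrate was at its KM (25uM), buffer 200mM KPO4, reaction 60 min at RT.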

[9] = qHTS Assay for Identification of Small Molecule Agonists for Thrombopoietin (TPO) Signaling Pathway (AID 917; active = well fitted curve in the direction sought with a large enough effect; an effect the other way counts as inactive or inconclusive; note: % is set by controls: 0 for no effect and ±100 for the full control effect)
Method in brief: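 Human TPO receptor–transfected Ba/F3 cells (murine, IL-3-dependent) in IL-3-deficient medium; compounds plus TPO at EC50, 26 pM final; 24 hrs, 37 C; GpIIb-luciferase luminescence after 10 min RT detection.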

[10] = target: Muscarinic acetylcholine receptor M1 (Rattus norvegicus) (UniProt P08482); assay: qHTS Assay for Antagonists of Acetylcholine Muscarinic M1 Receptor: Kinetic Measurement of Intracellular Calcium Response (AID 943; active = well fitted curve in the direction sought with a large enough effect; an effect the other way counts as inactive or inconclusive; note: potency is the fitted concentration of half-maximal effect; nearly all actives have a fitted effect of over 75% in size)
Method in brief: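 Antagonism is measured as inhibition of the carbachol-evoked calcium rise in CHO cells transfected with rat M1. Cells are dye-loaded, exposed to compound for 10 min, then stimulated with 100 nM carbachol (EC80).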

[11] = target: Pyruvate kinase (Leishmania mexicana) (UniProt Q27686); assay: qHTS Validation Assay for Inhibitors of Leishmania Mexicana Pyruvate Kinase (AID 945; active = well fitted curve in the direction sought with a large enough effect; an effect the other way counts as inactive or inconclusive;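 note: 0% = DMSO only neutral control wells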)
Method in brief: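 Luminescent ATP detection (PKLight) after a 1 h room-temperature reaction of 0.2 nM LmPYK E451W mutant with 0.5 mM PEP and 0.1 mM ADP at pH 7.2. Activity is normalized to DMSO-only control wells.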

[12] = target: Pyruvate kinase PKM (Homo sapiens) (UniProt P14618); assay: qHTS Assay for Activators of Human Muscle Pyruvate Kinase (AID 954; active = well fitted curve in the direction sought with a large enough effect, not every such curve was filed as active;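 note: 0% = uninhibited enzyme and -100% = no enzyme or full thiadiazolimine inhibition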)
Method in brief: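 Compound pinned into substrate mix (0.5 mM PEP, 0.1 mM ADP), then 0.1 nM PKM2 added; 1 h, RT. Stop/detection luciferase reagent added, luminescence read. Normalized to no-inhibition and no-enzyme or reference-inhibitor controls.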

[13] = target: Alpha-galactosidase A (Homo sapiens) (UniProt P06280); assay: Counterscreen for Glucocerebrosidase Inhibitors: qHTS Assay for Human alpha-Galactosidase at pH 4.5 (AID 992; active = well fitted curve in the direction sought with a large enough effect; an effect the other way counts as inactive or inconclusive; note: 0% is about no effect)
Method in brief: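 Steps: enzyme (2 nM final), then compound across 0.7 nM to 77 uM, then 80 uM fluorogenic galactopyranoside substrate; incubate 20 min at room temperature; quench at pH 10; measure fluorescence at 365/440 nm.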

[14] = target: alpha-glucosidase (Oryza sativa, rice) (UniProt Q653V4); assay: Counterscreen for Glucocerebrosidase Inhibitors: qHTS Assay for Rice alpha-Glucosidase at pH 5.0 (AID 997; active = well fitted curve in the direction sought with a large enough effect; an effect the other way counts as inactive or inconclusive;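 note: 0% = full activity with enzyme and -100% = basal without enzyme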)
Method in brief: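 Endpoint fluorogenic assay at pH 5.0: compounds (0.7 nM to 77 uM) titrated against 4 nM rice enzyme and 400 uM 4-MU-alpha-glucoside for 20 min at room temperature; NaOH/glycine stop, read ex 365/em 440 nm, Hill-fitted AC50.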

[15] = target: Mitogen-activated protein kinase 10 (Mus musculus) (UniProt Q61831); assay: JNK3 AlphaScreen Assay (AID 530);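 note: kinase came from lysate of stimulated human HepG2 cells; signal reports phosphorylation of biotinylated GST-cJun 1-79 at Ser73 with 10 µM ATP; % is set by controls: 0 for no effect and ±100 for the full control effect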
Method in brief: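 Activity was read by AlphaScreen after JNK3-containing HepG2 lysate (cytokine pre-activated) phosphorylated biotinylated GST-cJun with 10 uM ATP at room temperature. Phospho-Ser73 cJun antibody with Protein-A acceptor beads provided detection.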

[16] = NFAT Signaling Pathway (AID 444); conditions: Jurkat NFAT-bla M1, carbachol, beta-lactamase ratio, 5 h; at 17.2 µM (top of the series) unless noted
Method in brief: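 Jurkat cells with NFAT-driven β-lactamase reporter and co-expressed M1 receptor, stimulated with carbachol (final 1 uM, ~EC50), compound titration, 5 h at 37 °C. CCF4 loaded 1 h at RT; 460/530 nm ratio gave %activity and AC50.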

[17] = target: Cytochrome P450 2C9 (Homo sapiens) (UniProt P11712); assay: qHTS Assay for Inhibitors and Substrates of Cytochrome P450 2C9 (AID 883; active = well fitted curve in the direction sought with a large enough effect; an effect the other way counts as inactive or inconclusive; note: % is set by controls: 0 for no effect and ±100 for the full control effect; nearly all actives have a fitted effect of over 60% in size)
Method in brief: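 Human CYP2C9 (10nM) with Luciferin-H at 100uM (its KM) in 25mM KPO4; compound preincubated 10 min at 37C, then NADPH regeneration for 60 min at 37C. Luciferin read by luminescence after detection reagent; normalized to 57uM sulphaphenazole as full inhibition.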

[18] = target: Cytochrome P450 2D6 (Homo sapiens) (UniProt P10635); assay: qHTS Assay for Inhibitors and Substrates of Cytochrome P450 2D6 (AID 891; active = well fitted curve in the direction sought with a large enough effect; an effect the other way counts as inactive or inconclusive; note: nearly all actives have a fitted effect of over 60% in size; note: potency is the fitted concentration of half-maximal effect)
Method in brief: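 Luminescent read-out of luciferin formed by 5 nM human CYP2D6 demethylating 30 uM Luciferin-ME EGE (Km level) over 60 min at room temperature after NADPH regeneration addition. Data normalized to full inhibition by 1.43 uM quinidine.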

[19] = target: Cytochrome P450 2C19 (Homo sapiens) (UniProt P33261); assay: qHTS Assay for Inhibitors and Substrates of Cytochrome P450 2C19 (AID 899; active = well fitted curve in the direction sought with a large enough effect; an effect the other way counts as inactive or inconclusive; note: % is set by controls: 0 for no effect and ±100 for the full control effect; nearly all actives have a fitted effect of over 60% in size)
Method in brief: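 5 nM human CYP2C19 with 10uM Luciferin-H EGE (at KM) in 50mM KPO4, compound preincubated 10 min at 37C, then NADPH regeneration for 60 min at 37C. Luciferin read by luminescence after detection reagent; normalized to 57uM ketoconazole as full inhibition.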

[20] = qHTS Assay for Identification of Small Molecule Agonists for Hypoxia Response Element Signaling Pathway (AID 914; active = well fitted activation curve with a large enough effect in the signal ratio, with a control signal flat, not every such curve was filed as active; the % refers to the signal ratio; note: % of control where 0% means no effect); conditions: ME-180 (cervical carcinoma) HRE-bla reporter, beta-lactamase ratio, CoCl2, 17 h; activation: stronger effect = higher value
Method in brief: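 HRE-bla ME-180 cells, overnight plating in Opti-MEM with 0.5% dialyzed FBS; cpd titration + EC50 CoCl2, 17 h, 37 degrees Celsius; CCF4 2.5 h RT; 460/530 nm ratio; AC50.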

[21] = target: Cytochrome P450 3A4 (Homo sapiens) (UniProt P08684); assay: qHTS Assay for Inhibitors and Substrates of Cytochrome P450 3A4 (AID 884; active = well fitted curve in the direction sought with a large enough effect; an effect the other way counts as inactive or inconclusive; note: % is set by controls: 0 for no effect and ±100 for the full control effect; nearly all actives have a fitted effect of over 50% in size)
Method in brief: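 Luminescent readout of luciferin produced by CYP3A4 (20 nM) dealkylation of Luciferin-PPXE, 25 uM (its KM). NADPH-driven reaction ran 60 min at RT after 10 min compound preincubation; data scaled to 57 uM ketoconazole as 100% inhibition.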

Chain of 3',5'-cyclic-AMP phosphodiesterase 4B (Homo sapiens) (Q07343 whole entry, looked up): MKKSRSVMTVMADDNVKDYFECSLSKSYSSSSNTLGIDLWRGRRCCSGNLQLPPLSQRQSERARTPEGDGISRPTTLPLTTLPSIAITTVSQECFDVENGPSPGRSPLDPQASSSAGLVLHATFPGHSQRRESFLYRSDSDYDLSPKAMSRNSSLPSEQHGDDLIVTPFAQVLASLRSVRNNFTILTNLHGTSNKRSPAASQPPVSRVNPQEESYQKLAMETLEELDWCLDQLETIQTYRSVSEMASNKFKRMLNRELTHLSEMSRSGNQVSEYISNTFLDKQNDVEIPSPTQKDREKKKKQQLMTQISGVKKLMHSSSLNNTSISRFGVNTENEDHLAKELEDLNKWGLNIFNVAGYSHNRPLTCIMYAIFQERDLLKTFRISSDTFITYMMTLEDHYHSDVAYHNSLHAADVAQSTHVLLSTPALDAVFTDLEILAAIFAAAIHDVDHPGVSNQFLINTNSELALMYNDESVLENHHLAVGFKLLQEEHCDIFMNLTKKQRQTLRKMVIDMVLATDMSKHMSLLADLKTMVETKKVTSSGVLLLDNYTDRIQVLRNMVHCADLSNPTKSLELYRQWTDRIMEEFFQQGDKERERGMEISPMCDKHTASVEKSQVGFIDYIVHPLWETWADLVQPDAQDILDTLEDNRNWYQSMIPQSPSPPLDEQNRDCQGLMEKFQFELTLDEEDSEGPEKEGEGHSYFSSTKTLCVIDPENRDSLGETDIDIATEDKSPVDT
Chain of Cytochrome P450 1A2 (Homo sapiens) (P05177 whole entry, looked up): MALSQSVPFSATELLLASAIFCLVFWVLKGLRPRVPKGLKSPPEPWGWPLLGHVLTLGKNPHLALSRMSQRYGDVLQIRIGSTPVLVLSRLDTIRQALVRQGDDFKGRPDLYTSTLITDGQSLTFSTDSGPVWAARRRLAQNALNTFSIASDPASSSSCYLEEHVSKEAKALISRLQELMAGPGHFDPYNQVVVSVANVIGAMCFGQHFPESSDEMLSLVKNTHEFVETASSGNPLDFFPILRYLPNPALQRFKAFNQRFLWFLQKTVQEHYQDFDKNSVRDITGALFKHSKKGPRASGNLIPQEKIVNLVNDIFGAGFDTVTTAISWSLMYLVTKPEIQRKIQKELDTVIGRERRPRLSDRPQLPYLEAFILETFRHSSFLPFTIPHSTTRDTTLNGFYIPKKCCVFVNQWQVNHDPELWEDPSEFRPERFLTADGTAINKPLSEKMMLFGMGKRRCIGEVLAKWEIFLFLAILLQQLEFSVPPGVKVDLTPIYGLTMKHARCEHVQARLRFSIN
Chain of Cytochrome P450 3A4 (Homo sapiens) (P08684 whole entry, looked up): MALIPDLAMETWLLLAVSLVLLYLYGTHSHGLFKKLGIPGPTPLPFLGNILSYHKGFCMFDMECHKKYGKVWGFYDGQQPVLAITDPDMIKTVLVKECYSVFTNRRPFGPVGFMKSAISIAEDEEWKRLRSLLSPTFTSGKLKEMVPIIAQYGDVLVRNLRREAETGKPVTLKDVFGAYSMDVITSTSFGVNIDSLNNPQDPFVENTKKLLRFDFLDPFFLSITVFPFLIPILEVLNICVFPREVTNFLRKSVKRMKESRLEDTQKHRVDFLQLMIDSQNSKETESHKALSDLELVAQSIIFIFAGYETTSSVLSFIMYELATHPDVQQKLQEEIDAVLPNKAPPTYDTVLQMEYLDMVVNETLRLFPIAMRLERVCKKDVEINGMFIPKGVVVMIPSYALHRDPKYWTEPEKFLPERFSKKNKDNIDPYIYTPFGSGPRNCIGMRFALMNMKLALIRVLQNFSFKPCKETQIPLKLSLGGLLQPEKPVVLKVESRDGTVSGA
Chain of Glucocorticoid receptor (Homo sapiens) (P04150 whole entry, looked up, the tested form may be a part): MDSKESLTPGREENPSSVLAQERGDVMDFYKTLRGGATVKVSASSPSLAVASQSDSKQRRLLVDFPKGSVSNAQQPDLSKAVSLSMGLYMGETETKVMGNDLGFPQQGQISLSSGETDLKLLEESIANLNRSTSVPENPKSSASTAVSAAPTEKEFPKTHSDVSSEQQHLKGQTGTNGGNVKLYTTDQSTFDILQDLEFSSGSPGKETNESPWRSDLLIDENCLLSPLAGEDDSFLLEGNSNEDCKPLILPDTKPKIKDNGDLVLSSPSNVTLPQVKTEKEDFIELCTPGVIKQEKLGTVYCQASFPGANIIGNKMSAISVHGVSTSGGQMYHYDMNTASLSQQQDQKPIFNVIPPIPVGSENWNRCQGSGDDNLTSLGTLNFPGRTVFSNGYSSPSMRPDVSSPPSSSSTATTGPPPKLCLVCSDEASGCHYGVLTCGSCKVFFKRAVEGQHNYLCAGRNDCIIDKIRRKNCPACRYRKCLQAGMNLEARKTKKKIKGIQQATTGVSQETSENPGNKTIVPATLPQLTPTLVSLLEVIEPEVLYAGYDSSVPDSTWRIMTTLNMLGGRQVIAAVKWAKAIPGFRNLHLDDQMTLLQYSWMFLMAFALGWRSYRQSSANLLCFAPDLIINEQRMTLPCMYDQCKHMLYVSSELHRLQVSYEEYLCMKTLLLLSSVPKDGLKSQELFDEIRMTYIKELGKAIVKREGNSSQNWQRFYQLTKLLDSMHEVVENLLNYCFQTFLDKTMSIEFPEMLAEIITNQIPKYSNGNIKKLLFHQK
Chain of Cytochrome P450 2D6 (Homo sapiens) (P10635 whole entry, looked up): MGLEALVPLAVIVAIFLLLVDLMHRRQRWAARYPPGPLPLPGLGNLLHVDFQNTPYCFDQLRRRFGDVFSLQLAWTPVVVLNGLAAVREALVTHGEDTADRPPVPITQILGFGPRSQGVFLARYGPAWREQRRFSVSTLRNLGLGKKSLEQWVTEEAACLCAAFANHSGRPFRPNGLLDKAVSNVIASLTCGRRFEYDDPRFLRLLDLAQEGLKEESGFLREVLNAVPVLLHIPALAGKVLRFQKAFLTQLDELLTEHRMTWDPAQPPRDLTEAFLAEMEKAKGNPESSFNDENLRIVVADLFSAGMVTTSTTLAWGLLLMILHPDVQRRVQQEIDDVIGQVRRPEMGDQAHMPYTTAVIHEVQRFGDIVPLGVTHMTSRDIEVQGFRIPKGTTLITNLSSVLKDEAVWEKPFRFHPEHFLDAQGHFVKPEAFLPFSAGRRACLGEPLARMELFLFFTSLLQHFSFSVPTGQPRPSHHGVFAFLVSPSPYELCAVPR
Chain of Pyruvate kinase (Leishmania mexicana) (Q27686 2-499 E452W): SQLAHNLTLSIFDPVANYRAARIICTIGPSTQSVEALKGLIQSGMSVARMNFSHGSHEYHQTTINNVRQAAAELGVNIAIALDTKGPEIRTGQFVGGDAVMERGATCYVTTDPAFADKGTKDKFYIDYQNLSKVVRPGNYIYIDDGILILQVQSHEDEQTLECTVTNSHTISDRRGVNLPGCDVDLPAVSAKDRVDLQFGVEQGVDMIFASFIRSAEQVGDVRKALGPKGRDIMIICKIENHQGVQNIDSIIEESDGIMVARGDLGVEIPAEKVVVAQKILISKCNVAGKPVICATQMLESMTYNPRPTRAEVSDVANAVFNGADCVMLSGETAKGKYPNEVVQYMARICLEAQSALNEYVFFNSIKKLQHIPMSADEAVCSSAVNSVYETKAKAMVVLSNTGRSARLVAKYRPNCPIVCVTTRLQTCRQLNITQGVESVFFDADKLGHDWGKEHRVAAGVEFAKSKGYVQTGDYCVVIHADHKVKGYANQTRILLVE
Chain of Pyruvate kinase PKM (Homo sapiens) (P14618 whole entry, looked up): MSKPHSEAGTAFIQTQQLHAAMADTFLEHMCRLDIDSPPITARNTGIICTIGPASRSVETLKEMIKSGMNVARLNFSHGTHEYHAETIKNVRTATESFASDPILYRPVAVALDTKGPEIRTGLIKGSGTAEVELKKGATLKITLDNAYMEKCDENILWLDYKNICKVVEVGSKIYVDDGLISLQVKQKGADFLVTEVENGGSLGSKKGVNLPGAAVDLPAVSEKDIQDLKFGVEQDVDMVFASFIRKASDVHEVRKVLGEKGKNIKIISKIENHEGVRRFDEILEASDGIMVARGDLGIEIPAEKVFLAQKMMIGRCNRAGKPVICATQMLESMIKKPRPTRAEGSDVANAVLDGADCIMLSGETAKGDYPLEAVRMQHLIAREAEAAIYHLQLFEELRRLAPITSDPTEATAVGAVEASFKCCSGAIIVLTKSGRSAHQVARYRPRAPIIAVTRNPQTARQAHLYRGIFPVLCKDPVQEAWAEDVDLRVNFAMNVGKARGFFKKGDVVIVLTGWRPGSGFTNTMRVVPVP
Chain of Guanine nucleotide-binding protein G(i) subunit alpha-1 (Homo sapiens) (P63096 whole entry, looked up): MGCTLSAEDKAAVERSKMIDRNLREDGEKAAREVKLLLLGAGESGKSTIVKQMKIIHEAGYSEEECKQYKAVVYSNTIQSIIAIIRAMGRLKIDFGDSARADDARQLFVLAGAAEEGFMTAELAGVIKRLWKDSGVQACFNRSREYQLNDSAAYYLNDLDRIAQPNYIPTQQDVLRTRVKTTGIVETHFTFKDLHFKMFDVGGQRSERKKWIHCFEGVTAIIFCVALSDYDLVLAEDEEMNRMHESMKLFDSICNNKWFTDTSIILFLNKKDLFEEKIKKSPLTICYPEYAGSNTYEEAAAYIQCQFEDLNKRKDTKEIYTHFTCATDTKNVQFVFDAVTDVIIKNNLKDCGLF
Chain of Muscarinic acetylcholine receptor M1 (Rattus norvegicus) (P08482 whole entry, looked up): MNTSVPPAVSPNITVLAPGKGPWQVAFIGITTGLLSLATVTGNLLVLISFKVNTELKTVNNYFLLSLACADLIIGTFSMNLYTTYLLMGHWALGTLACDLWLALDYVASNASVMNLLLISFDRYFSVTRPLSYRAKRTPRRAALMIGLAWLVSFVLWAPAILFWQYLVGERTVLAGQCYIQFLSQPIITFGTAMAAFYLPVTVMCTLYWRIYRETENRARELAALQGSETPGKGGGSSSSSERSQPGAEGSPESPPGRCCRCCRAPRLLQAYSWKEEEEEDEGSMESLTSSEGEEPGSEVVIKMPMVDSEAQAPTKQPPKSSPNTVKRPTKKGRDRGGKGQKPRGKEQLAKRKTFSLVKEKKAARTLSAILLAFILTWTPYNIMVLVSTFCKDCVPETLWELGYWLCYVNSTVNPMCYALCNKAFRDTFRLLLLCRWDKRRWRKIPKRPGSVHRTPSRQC

CC1CCN(CC[C@@H]2CCCN2S(=O)(=O)c2cccc(O)c2)CC1
active: Potency [10] 14.1 µM
inactive: activity change, negative = inhibition [1] 2.33% [at 38 µM] | Potency [2] | activity, negative = inhibition [3] -6.42% [at 38 µM] | Potency [4] > 46 µM | Potency [5] > 46 µM | Potency [6] | outcome [7] | Potency [8] | Potency [9] | Potency [11] | outcome [12] | outcome [13] | outcome [14]

N=C1[C@@H](O)[C@]2(I)c3ccccc3N3C(=N)[C@H](O)[C@@H]4c5ccccc5N1[C@@H]4[C@@H]32
inactive: activity change, negative = inhibition [1] 9.35% [at 7.69 µM] | Potency [4] > 46 µM | Potency [5] > 9.22 µM | activity change, negative = inhibition [15] -25.9% [at 11.4 µM] | Potency [6]
active: Potency [2] 2.51 µM

O=C1CC(NCc2ccc3c(c2)OCO3)C(=O)N1Cc1ccc2c(c1)OCO2 (configuration not stated)
inactive: activity change, negative = inhibition [1] -14.2% | activity change, negative = inhibition [16] 15.6% | activity, negative = inhibition [3] -1.08% | Potency [4] > 20.6 µM

COC(=O)c1ccc(-c2sc3nc(N4CCOCC4)c4c(c3c2N)CC(C)(C)OC4)o1
inactive: activity change, negative = inhibition [1] -12.7% | activity change, negative = inhibition [16] -1.53% | activity, negative = inhibition [3] 5.68%

OC[C@@H]1O[C@@H](n2cnc3c(NCCc4ccccc4)ncnc32)[C@@H](O)[C@H]1O
inactive: activity change, negative = inhibition [1] -4.22% [at 38 µM] | Potency [2] | activity, negative = inhibition [3] 0.109% [at 38 µM] | Potency [4] > 46 µM | Potency [5] > 46 µM | Potency [15] | Potency [6] | Potency [17] | Potency [18] | Potency [19]

Cc1ccc(N2C(=O)C3ON(c4ccccc4)C(c4ccncc4)C3C2=O)cc1 (configuration not stated)
inactive: activity change, negative = inhibition [1] 5.13% | activity change, negative = inhibition [16] 9.45% | activity, negative = inhibition [3] -10.5%

Cc1cc(-c2cc(C)c(O)c(C(C)(C)C)c2)cc(C(C)(C)C)c1O
active: Potency [2] 0.631 µM
inactive: activity change, negative = inhibition [1] -0.717% [at 7.69 µM] | activity, negative = inhibition [3] 14.1% [at 7.69 µM] | Potency [4] > 46 µM | Potency [5] > 9.22 µM | activity change, negative = inhibition [15] -3.71% [at 11.4 µM] | Potency [6] | activation [20] -9.94%

CCCN(CCc1ccccc1)[C@H]1CCc2c(O)cccc2C1
inactive: activity change, negative = inhibition [1] 9.86% [at 38 µM] | activity, negative = inhibition [3] -8.8% [at 38 µM] | Potency [4] > 46 µM | Potency [5] > 46 µM | Potency [15] | outcome [7] | Potency [21] | Potency [11] | outcome [12] | outcome [13]
active: Potency [2] 12.6 µM | Potency [8] 12.6 µM | Potency [18] 0.501 µM | Potency [10] 0.501 µM
